For 25 molecules, Kd results are on record in PMC5540273 (PLoS ONE, 2017).

For orientation: Kd means the concentration at which binding is half-saturated. A high value points to a looser complex.

Assay [1] deals with JAK3(JH1domain-catalytic).
Assay [2] has as its system JAK2(JH1domain-catalytic).
A further assay relates to T1, IKK-beta.
T1 construct: gene IKBKB

Assay [3] has as its system JAK1(JH2domain-pseudokinase).
The subject of assay [4] is JAK1(JH1domain-catalytic).
A further assay has as its system T2, IKK-epsilon.
T2 construct: gene IKBKE

The subject of a further assay is T3, JNK3.
T3 construct: gene MAPK10

Another assay concerns T4, JNK1.
T4 construct: gene MAPK8

For the next assay, the system named is T5, JNK2.
T5 construct: gene MAPK9

A further assay relates to T6, LOK.
T6 construct: gene STK10

Where only a bound is given, the exact number is not on record here.
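Further: kd values determined as follow-up on hits from a single-replicate KINOMEscan panel screen.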

In the case of `Cn1ccc2ncnc(Oc3ccc(NC(=O)Nc4cccnc4)c(Cl)c3)c21`, the affinity with KIT, expressed as Kd, was 47 nM.

The molecule `O=C(Nc1n[nH]c2nc(-c3ccco3)c(Br)cc12)c1ccc(CN2CCCC2)cc1.O=C(O)[C@H](O)[C@@H](O)C(=O)O` [SB-742352] registered a dissociation constant (Kd) in the assay with KIT of 66 nM.

`COc1ccc(NC(=O)Nc2ccc(C)c(-c3ccc(C(=O)Nc4ccncc4)cc3)c2)cc1` [GSK1398475]: the dissociation constant Kd in the assay with KIT was determined as 44 nM.

For the molecule `COc1cc2c(Nc3cccc(NC(=O)c4ccccc4)c3)ncnc2cc1OCCCN1CCOCC1` [GSK223810], the dissociation constant (Kd) was 300 nM in the assay on KIT, 390 nM in the assay with LCK and 130 nM with LYN.

On to `O=C(Nc1ccccc1F)NC1CCN(c2ccnc(Nc3ccc(F)cc3)n2)C1` (centres unmarked) [GSK1379722], for which the Kd with ICK and in the assay on IGF1R was above 10000 nM in each case.

`CN1c2ccc(-c3ccc(C(=O)NCCO)cc3)cc2-c2[nH]ncc2S1(=O)=O`: binding in assay [1] was characterised by a dissociation constant (Kd) of 6800 nM.

In the assay with LIMK2, `CNc1nccc(-c2c(-c3ccc(F)cc3)ncn2CCCN2CCOCC2)n1` [SB-222516] returned a Kd above 10000 nM.

For `Fc1cccc(COc2ccc(Nc3ncnc4sc(-c5ccc[nH]5)cc34)cc2Cl)c1` [GW707818], in assay [2], the dissociation constant Kd was above 10000 nM.

In the case of `Cl.Cl.c1ccc(-c2cc3ccncc3cc2OC2CCNCC2)cc1` [GSK1122999], in the assay with IKK-beta, the affinity, expressed as Kd, was 24 nM.

Turning to `CC(=O)Nc1n[nH]c2ncc(-c3ccccc3)cc12` [SB-548492], the Kd in [3] turned out to be 380 nM.

Turning to `C[C@@H]1CCN(C(=O)CO)C[C@@H]1N(C)c1ncnc2[nH]ccc12`, the dissociation constant Kd in assay [4] was 120 nM; in assay [2] it was 11 nM; in [1] it was 3.6 nM.

Molecule `Oc1ccc2ncnc(Nc3ccc(OCc4ccccc4)cc3)c2c1` [GI262866] displayed a Kd in the assay with LTK above 10000 nM.

For `CC(C)(C)c1ccc(-n2cnc3c(N)ncnc32)cc1` [SKF-97263], the dissociation constant Kd in assay [3] was found to be 250 nM.

In the case of `CCc1nc(-c2cccc(C)c2)c(-c2ccnc(NC(=O)c3ccccc3)c2)s1`, the Kd in the assay with IKK-epsilon is above 10000 nM; in the assay with JNK3, 190 nM; with LATS2, above 10000 nM.

For `COC(=O)c1c(-c2ccccc2)c2cc(Cl)ccc2c(=O)n1Cc1ccc(S(C)(=O)=O)cc1`, the figures for the Kd in the assay on JNK1, in the assay with JNK2 and in the assay with JNK3 were 61 nM, 44 nM and 14 nM, respectively.

In the case of `COc1ccc(-c2oc3ncnc(N)c3c2-c2ccc(OC)cc2)cc1` [SB-589132], the dissociation constant Kd in the assay on LATS1 is above 10000 nM.

For the molecule `CCCc1ccc(S(=O)(=O)NC2CCN(c3ccnc(Nc4ccc(OC)cc4)n3)C2)cc1` (centres unmarked) [GSK1379737], the equilibrium dissociation constant (Kd) with LIMK2 is above 10000 nM; in the assay on LTK it was 8700 nM.

With `Cc1ccc(NC(=O)c2cccc(C#N)c2)cc1-c1ccc(C(=O)Nc2ccncc2)cc1` [GSK1398463], the Kd in the assay on KIT amounted to 310 nM; with LCK it was 560 nM.

In the case of `Nc1nc(-c2ccc3c(N)n[nH]c3c2)cc(N2CCC[C@@H](C(=O)Nc3ccccc3)C2)n1.O=C(O)C(F)(F)F.O=C(O)C(F)(F)F` [GSK2288359], the equilibrium dissociation constant (Kd) (in the assay on IGF1R; in assay [2]) was above 10000 nM throughout.

In the assay with HUNK, `COC(=O)c1cccc(NC(=O)NCCNc2ccnc(Nc3ccc(F)cc3)n2)c1` [GSK1379883] gave a Kd above 10000 nM.

For `O=C(Nc1ccccc1)Nc1ccc(Oc2ccc3nccn3n2)cc1`, in the assay with KIT, binding was characterised by a dissociation constant (Kd) of 99 nM.

The molecule `Cl.c1ccc(Cn2ccc3cc(Nc4ncnc5ccccc45)ccc32)cc1` [GW275568] came in with a dissociation constant (Kd) in [2] above 10000 nM.

For the molecule `COc1cc2ncnc(Nc3ccc(OCc4ccccc4Br)c(Cl)c3)c2cc1OC.Cl` [GI261590], in the assay on LOK, the equilibrium dissociation constant (Kd) came out at 2000 nM.

On to `CN1CCC(n2cnc(-c3ccc(F)cc3)c2-c2ccnc(NC3CCNCC3)n2)CC1` [SB-229482], for which the figures for the dissociation constant Kd in the assay on JNK2 and in the assay on JNK3 were 170 nM and 140 nM, respectively.

In turn, `Cn1cc(-c2ccc3c(c2)CCN3C(=O)Cc2cccc(C(F)(F)F)c2)c2c(N)ncnc21` [GSK2606414] returned a dissociation constant (Kd) with KIT of 5200 nM.
